The whole screen tested about 18,000 compounds, of which about 750 (4.2%) were called active. Not shown: some 13% with an inconclusive outcome. This excerpt belongs to a sample that is enriched for actives. Unmarked numbers belong to inactive results. Calls follow the shape of the full dose curve; tested in HEK293 cells.
% is scaled to controls: 0 for no effect and ±100 for the full control effect; potency is read from the fitted curve at half-maximal effect.

The nature of this assay: qHTS for Inhibitors of binding or entry into cells for Lassa Virus. As to conditions: Lassa virus pseudotyped entry inhibition, cell-based qHTS; series mostly up to 49.2 µM; activity change, negative = inhibition: at the top concentration. (In qHTS, concentration-response curves come from the screen itself.)
For the compound `CCOc1ccc(NS(=O)(=O)c2ccc(N)cc2)nn1`, the “activity change, negative = inhibition” value was 2.16%.

Regarding `Cc1ccc(/C(=C/CN2CCCC2)c2ccccn2)cc1`, the activity change, negative = inhibition result was “inactive”. For the compound `CC(C)(O)CCC(O)[C@@](C)(O)C1CC[C@]2(O)C3=CC(=O)C4CC(O)C(O)C[C@]4(C)C3CC[C@]12C` (some centres not stated), the “activity change, negative = inhibition” value was -0.611%.

On to `CC(=O)OCC(=O)[C@@]1(O)CCC2C3CCC4=CC(=O)CC[C@@]4(C)[C@]3(F)C(O)C[C@]21C` (some centres not stated), for which the “activity change, negative = inhibition” value is 2.6%. As to `CC(C)=CCC[C@]1(C)[C@@H](CC=C(C)C)C[C@@]2(CC=C(C)C)C(=O)[C@]1(C(=O)C(C)C)C(=O)C(CC=C(C)C)=C2O`, the Potency is 12.6 µM (active).

Take `CNC(=O)C[C@H]1C(=O)N(Cc2ccccc2)C[C@@H]1CSC`: the activity change, negative = inhibition result was “inactive”. Regarding `NNc1nnc(Cc2ccncc2)c2ccccc12`, the “activity change, negative = inhibition” value is -16.1%.

For `CC(C)c1cnc(NC(=O)Cc2ccccc2)s1`, the “activity change, negative = inhibition” value was 19.7%.

Take `COC(=O)C1=C(C(=O)OC)[C@@H]2N(C)c3ccccc3[C@@]23C[C@@H](C(=O)OC)N(C(=O)c2ccco2)C3=N1`: the “activity change, negative = inhibition” value was 11.9% [at 8.59 µM].

As to `CC(C)(Cc1c[nH]c2ccc(Cl)cc12)NCCOc1ccccc1OCC1CC1`, the Potency is 28.2 µM (active). Regarding `C=CCC1CCC(=O)N2CCCC12` (configuration not stated), the activity change, negative = inhibition was 6.13% [at 107 µM]. Regarding `CCCCCCN1C[C@H](O)[C@@H](n2cc(COC(=O)c3ccccc3)nn2)C[C@H]1c1ccc(Cl)cc1`, the “activity change, negative = inhibition” value is -31.6%. With `O=C(O)CCC(=O)O`, the activity change, negative = inhibition entry was “inactive”.

As to `COc1ccc([C@@H](NC(=O)C(F)(F)F)C2CCCC=C2c2ccccc2)cc1OC` (some centres not stated), the activity change, negative = inhibition was -11.1% [at 8.59 µM].

For `C=CCOC(=O)N[C@@H](CC(C)C)C(C(=O)OC)=C(C)NCc1ccccc1`, the activity change, negative = inhibition was -29.4% [at 8.59 µM]. Still for that read-out and setting: the same measure for `CCCCN1CC(COCc2ccccc2)OCCS1(=O)=O` (configuration not stated): 14.1%; for `COc1ccc(C2CC(=O)Oc3ccc(C(C)(C)C)cc32)cc1` (configuration not stated): -3.99%. Same read-out and setting: next, `O=C(Nc1ccc(C(=O)O)c(O)c1)c1ccccc1`: -5.82%. Still for that read-out and setting: next, `CCC1CN(CCNC(=O)c2cccc(C)n2)Cc2cc(OC)ccc2O1` (configuration not stated): -1.6%. On to `COC(=O)C1=C(C)N(Cc2ccccc2)C(=NCCc2ccccn2)NC1c1cccc(C(F)(F)F)c1` (configuration not stated), for which the activity change, negative = inhibition was -11.6% [at 8.59 µM]. Same read-out and setting: the same measure for `COC(=O)[C@H](CC(C)C)NS(=O)(=O)c1c(F)cccc1F`: 15.1%; for `O=C1C2=C(C(=O)c3ccccc31)[C@H]1O[C@](CCCCN3C(=O)c4ccccc4C3=O)(Cc3c1ccc1ccccc31)O2`: 10.1% [at 8.59 µM].

Turning to `C[C@@H]1CC[C@H]2C(=O)N(Cc3ccc(Cl)cc3)C[C@@H](O)CN2[C@@H]1c1cccc(Br)c1`, the activity change, negative = inhibition was 6.98% [at 8.59 µM]. For the compound `COc1cc(=O)n2c(c1C(=O)NC(C)c1ccco1)CCN(C(=O)c1cn3ccc(C)cc3n1)CC2` (configuration not stated), the “activity change, negative = inhibition” value was -8.78%. On the same count and under the same terms, next, `Nc1nc(-c2ccc3c(c2)C(=Cc2cc(Br)c(O)c(Br)c2)C(=O)N3)cs1`: “inactive”. As to `C=C(CCN1C=C(C(=O)OCC)C(c2ccccc2)NC1=O)OC` (configuration not stated), the activity change, negative = inhibition was -11% [at 8.59 µM]. On the same count and under the same terms, the same measure for `Nc1nc2[nH]c(=O)c(=O)[nH]c2c(=O)[nH]1`: 5.82%; for `COC(=O)c1ccccc1-c1cc(C)cc2c1OC(CNC(=O)C1CCOC1)C2` (configuration not stated): -27.8%. Same read-out and setting: next, `CC(C)C[C@@H](CC(=O)N[C@@H](CCC(=O)O)CC(=O)O)NC(=O)[C@@H]1CCCC[C@H]1NC(=O)C[C@@H](NC(=O)C[C@H](CO)NC(=O)[C@@H]1CCCC[C@H]1N)C(C)C`: -3.83%; `O=C(NCC1Cc2cc(F)cc(-c3cnccn3)c2O1)C1COc2ccccc2O1` (configuration not stated): -10.2%.

As for `CCC1CN(CCNC(=O)c2cccnc2C)Cc2cc(OC)ccc2O1` (configuration not stated), the “activity change, negative = inhibition” value is -1.24%. For `CO[C@H]1[C@@H](O)[C@H](N)[C@@H](O[C@H]2O[C@H]([C@H](C)N)CC[C@H]2N)[C@H](O)[C@@H]1N(C)C(=O)CN`, the “activity change, negative = inhibition” value was -19.4%. Consider `Fc1cccc(/C=N\N=C/c2cccc(F)c2)c1`, for which the “activity change, negative = inhibition” value was 2.67%. On the same count and under the same terms, the same measure for `CCCCCC(=O)N1C[C@H](n2cc(COC(=O)c3ccccc3)nn2)[C@@H](O)C[C@H]1c1ccc(Cl)cc1`: -9.09%; for `CC1(C)OC[C@@H](COC(=O)CCc2ccc(OC[C@@H](O)CNCCNC(=O)N3CCOCC3)cc2)O1`: “inactive”. Regarding `CCCCC/C=C\C[C@H](O)/C=C/C=C/C=C/[C@@H](O)CCCC(=O)O`, the “activity change, negative = inhibition” value was 6.82%.

Turning to `NS(=O)(=O)c1ccc(N=Nc2c(O)[nH]c3cccc(CCc4ccncc4)c23)cc1`, the “activity change, negative = inhibition” value was 27.4%.

`CCOC(=O)CN1C(=O)NC(CCc2ccccc2)C(C(C)=O)=C1C` (configuration not stated): the activity change, negative = inhibition is -20.9% [at 8.59 µM]. Regarding `CCCCC/C=C\C/C=C\C/C=C\CCCCCCC(N)=O`, the “activity change, negative = inhibition” value was 4.71%. For `CC(C)c1ccc2c(c1)c(SC(C)(C)C)c(CC(C)(C)C(=O)O)n2Cc1ccc(Cl)cc1`, the Potency is 25.1 µM (active). On the same count and under the same terms, next, `N#Cc1c(Cl)c(Cl)c(Cl)c(C#N)c1Cl`: 2.24 µM (active). As for `O=c1cc(-c2ccc(O)cc2)oc2c([C@@H]3O[C@H](CO)[C@@H](O)[C@H](O)[C@H]3O)c(O)cc(O)c12`, the “activity change, negative = inhibition” value is -0.528%. Still for that read-out and setting: the same measure for `CCOC(=O)C1=NO[C@@]2(C=C(Br)C(=O)[C@H]3O[C@H]32)C1`: -19.1%.

Regarding `O=[N+]([O-])c1ccc(CN2CC(N3CC=CC3)CS2(=O)=O)cc1` (configuration not stated), the “activity change, negative = inhibition” value is 14.7%. On to `C=CCOC(=O)C(=C)C`, for which the “activity change, negative = inhibition” value is -1%. Take `CCc1cc2c(nc1CC)CCN(CCC(C)=NOC[C@@H](O)COCc1ccco1)C2`: the activity change, negative = inhibition is 3.34% [at 8.59 µM]. Take `COC(C)C(C(=O)OCC1=CCN2CC[C@H](O)[C@@H]12)C(C)C` (some centres not stated): the “activity change, negative = inhibition” value was -11.7%.

As to `CCn1ccnc1C[C@@H]1COc2ccccc2O1`, the “activity change, negative = inhibition” value was 19.4%. Same read-out and setting: the same measure for `CC(=O)OC[C@H]1O[C@H](C#CCCCc2ccccc2)C=C[C@H]1OC(C)=O`: -26.7% [at 8.59 µM]. Same read-out and setting: next, `Cc1ccc(-c2nn(CC(C)(C)C)c3ncnc(N)c23)cc1`: -24.1%. On the same count and under the same terms, next, `Cc1c2ccc(N(C)c3ccnc(Nc4cccc(S(N)(=O)=O)c4)n3)cc2nn1C`: -0.986%; `O=C(/C=C/c1ccccc1)c1ccccc1O`: 4.23%.

With `CCCC1C(=O)N2C(N(C)C)=Nc3ccc(C)cc3N2C1=O` (configuration not stated), the activity change, negative = inhibition was -4.84% [at 17.8 µM]. On the same count and under the same terms, the same measure for `C=C(C)C(O)C=CC=Cc1ccccc1` (configuration not stated): 46.4% [at 8.59 µM]; for `C=O`: 7.43%; for `CC[C@H](C)[C@H](NC(=O)[C@H](CCCNC(=N)N)NC(=O)[C@H](CCCNC(=N)N)NC(=O)[C@H](CC(C)C)NC(=O)[C@H](Cc1ccccc1)NC(=O)CNC(=O)CNC(=O)[C@@H](N)Cc1ccc(O)cc1)C(=O)N[C@@H](CCCNC(=N)N)C(=O)N1CCC[C@H]1C(=O)N[C@@H](CCCCN)C(=O)N[C@@H](CC(C)C)C(=O)N[C@@H](CCCCN)C(=O)N[C@@H](Cc1c[nH]c2ccccc12)C(=O)N[C@@H](CC(=O)O)C(=O)N[C@@H](CC(N)=O)C(=O)N[C@@H](CCC(N)=O)C(=O)O`: 2.04%.

For the compound `Cc1ccc(-c2ccnc(-n3ncc(C(=O)N(C)Cc4cccc5ncccc45)c3C3CC3)n2)o1`, the “activity change, negative = inhibition” value is -21.1%. As for `COc1c(O)c2c(=O)cc(OC)c3c4c(OC)cc(=O)c5c(O)c(OC)c6c(c(c1C[C@@](C)(O)[C@H]6C(C)=O)c23)c54`, the Potency was 35.5 µM (active).

With `COc1ccc(NC(=O)C[C@H]2C(=O)N(CCc3ccccc3)C[C@@H]2C)cc1`, the “activity change, negative = inhibition” value is -3.95%. On the same count and under the same terms, the same measure for `COc1c(O)cc2oc(-c3ccc(O)c(O)c3)cc(=O)c2c1O`: “inactive”; for `O=S(O)CNc1ccc(S(=O)(=O)c2ccc(NCS(=O)O)cc2)cc1`: 1.37%; for `CC[C@H](C)[C@H](NC(=O)[C@@H](N)CCC(=O)O)C(=O)N[C@@H](CC(C)C)C(=O)N[C@@H](CC(=O)O)C(=O)N[C@H](C(=O)N1CCC[C@H]1C(=O)N[C@@H](CO)C(=O)N[C@H](C(=O)O)[C@@H](C)O)C(C)C`: -17.7%. The same measure, in the same setting: next, `CC(C)[C@@H](CO[Si](C)(C)C(C)(C)C)N1C[C@@H](N2CCCC2)CS1(=O)=O`: -10.9%. On the same count and under the same terms, next, `O=C(Nc1ccc(O)cc1)c1ccccc1O`: -7.09%; `Cc1ccc(-c2cc(=O)c3ccc(Cl)cc3[nH]2)cc1`: 0.446%; `COc1ccc(CC2c3cc(OC)c(OC)cc3CC[N+]2(C)CCC(=O)OCCCCCOC(=O)CC[N+]2(C)CCc3cc(OC)c(OC)cc3C2Cc2ccc(OC)c(OC)c2)cc1OC` (configuration not stated): -6.74% [at 17.8 µM].

In the case of `C#C[C@]1(OC(=O)CCCCCC)CC[C@H]2[C@@H]3CCC4=CC(=O)CC[C@@H]4[C@H]3CC[C@@]21C`, the Potency was 31.6 µM (active).

Turning to `NC(=O)C(=O)N/N=C/c1ccc([N+](=O)[O-])o1`, the “activity change, negative = inhibition” value was -13%. The same measure, in the same setting: the same measure for `COc1ccccc1-c1ccnc(-n2ncc(C(=O)NCCCN3CCOCC3)c2C)n1`: 3.84%.

With `COC(=O)C(C(=O)OC)[C@@H](NC=O)c1ccccc1`, the “activity change, negative = inhibition” value is 3.12%.

Regarding `CC(=O)c1c(O)c(C)c(O)c(Cc2c(O)c3c(c(C(=O)/C=C\c4ccccc4)c2O)OC(C)(C)C=C3)c1O`, the Potency is 15.8 µM (active). Regarding `OCCN1CCN(CC/C=C2\c3ccccc3Sc3ccc(C(F)(F)F)cc32)CC1`, the “activity change, negative = inhibition” value is -11% [at 17.8 µM].

Regarding `CC(=O)c1c(O)c(C)c(O)c(Cc2c(O)c3c(c(C(=O)/C=C/c4ccccc4)c2O)OC(C)(C)C=C3)c1O`, the activity change, negative = inhibition entry is “inactive”. Consider `Cc1c(O)cc(O)c2c(=O)c(-c3ccc(O)cc3)coc12`, for which the “activity change, negative = inhibition” value is 9.52%. The same measure, in the same setting: the same measure for `O=Cc1c(Cl)cccc1Cl`: -7.53%; for `CO[C@H]1C=CO[C@@]2(C)Oc3c(C)c(O)c4c(O)c(c(/C=N/N5CCN(C)CC5)c(O)c4c3C2=O)NC(=O)/C(C)=C\C=C[C@H](C)[C@H](O)[C@@H](C)[C@@H](O)[C@@H](C)[C@H](OC(C)=O)[C@@H]1C`: -2.8%.

Consider `O=c1c(O)c(-c2ccc(O)cc2)oc2ccccc12`, for which the “activity change, negative = inhibition” value was -13.3%. Still for that read-out and setting: next, `C#CCN([C@@H](C)C(=O)OCC)S(=O)(=O)c1ccc(Br)cc1F`: 21.8%; `Cc1cccc(CNc2ccnc(-c3cccnc3)n2)c1`: -0.505%; `COc1ccc(O[C@H]2C=C[C@@H](c3ccccc3)O[C@H]2COC(=O)CCC(C)=NOC[C@@H](C)[C@H](OCc2ccccc2)C(C)C)cc1`: -27.6% [at 8.59 µM].

Take `Oc1ccc(Cl)c2c1CCC2`: the “activity change, negative = inhibition” value was -0.737%. With `Cc1csc(-c2coc3cc(O[C@@H]4O[C@H](CO)[C@@H](O)[C@@H](O)[C@H]4O)ccc3c2=O)n1`, the “activity change, negative = inhibition” value is 28%.

For the origin of these results see PubChem BioAssay AID720533 (National Center for Advancing Translational Sciences (NCATS), 2013).
